ALDH1A1 block = ALDH1A1 (human) enzyme inhibition. P00352. 7.3% of 220,000 active. Purified ALDH1A1, NADH fluorescence, propionaldehyde substrate. Potency, µM (highest dose often 75.3 µM), for inactives: at the top dose activity, negative = inhibition, usual class: inhibitors; active = well fitted inhibition curve with a large enough effect, not every such curve was filed as active; inconclusive = small, poorly fitted or top-dose-only effect, or another doubt; inactive = no such curve, though single readings can be large or run the other way;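 also: potency is read from the fitted curve at half-maximal effect; plate controls were no enzyme wells and a reference inhibitor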
Target sequence (P00352 whole entry, looked up): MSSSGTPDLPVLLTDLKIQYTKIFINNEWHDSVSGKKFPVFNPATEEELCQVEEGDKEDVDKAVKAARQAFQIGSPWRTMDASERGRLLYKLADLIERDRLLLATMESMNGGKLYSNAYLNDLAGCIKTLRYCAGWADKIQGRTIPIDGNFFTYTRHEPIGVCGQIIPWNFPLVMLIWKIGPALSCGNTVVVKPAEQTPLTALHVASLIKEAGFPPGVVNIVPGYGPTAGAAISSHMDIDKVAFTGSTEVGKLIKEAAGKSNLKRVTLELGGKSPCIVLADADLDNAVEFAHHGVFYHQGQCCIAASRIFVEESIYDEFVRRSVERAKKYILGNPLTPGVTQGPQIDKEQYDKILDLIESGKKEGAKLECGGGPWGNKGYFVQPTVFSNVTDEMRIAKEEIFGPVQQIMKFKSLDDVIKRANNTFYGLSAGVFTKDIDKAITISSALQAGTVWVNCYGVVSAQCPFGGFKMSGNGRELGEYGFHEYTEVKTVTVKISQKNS
IMPase Li cell = cell-permeable IMPase inhibitors with lithium potentiation. Potency, µM (top dose mostly 59.4 µM), for inactives: at the top dose activity, negative = IMPase inhibition, usual class: inhibitors. 0.35% of 210,000 active. CHO-M1 cells, IP1 TR-FRET (IP-One), carbachol + lithium;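 also: IP1 builds up when IMPase is blocked and the TR-FRET signal falls; potency is read from the fitted curve at half-maximal effect; plate controls were basal vehicle for no effect and high inhibitor control for full effect; nearly all actives have a fitted effect of over 50% in size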
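Test compounds were applied to CHO-M1 cells previously cultured for 16–30 h at 2000 per well. A small lithium amount accompanied them; after 30 min at 37C, IP1 was quantified by TR-FRET.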
ALOX12 inhib = inhibitors of human 12-lipoxygenase (ALOX12) | P18054 | Potency, µM (highest dose often 57.1 µM), without a hit: at the top dose activity change, negative = inhibition, actives largely listed as inhibitors | 0.12% of 150,000 active | purified 12-hLO, xylenol orange hydroperoxide absorbance; also: potency is read from the fitted curve at half-maximal effect; nearly all actives have a fitted effect of over 55% in size
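Hydroperoxide formation by human 12-lipoxygenase from 40 uM arachidonic acid was followed colorimetrically via ferric-xylenol orange complex, using the 573/405 nm absorbance ratio. Enzyme concentration was 150 nM, with 30 min reaction at room temperature.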
HPGD inh = blocks human HPGD enzyme activity; P15428; purified HPGD, NADH fluorescence kinetic, PGE2 substrate; Potency, µM, inactives show at the top dose activity change, negative = inhibition, most hits filed as inhibitors; 4.3% of 150,000 active; AID 894; active = well fitted inhibition curve with a large enough effect, not every such curve was filed as active; inconclusive = small, poorly fitted or top-dose-only effect, or another doubt; inactive = no such curve, though single readings can be large or run the other way; also: potency is read from the fitted curve at half-maximal effect
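20 nM HPGD preincubated 15 min at room temperature with compound in 50 mM Tris-HCl pH 8, 0.01% Tween 20. Started with 1 mM NAD+ and 30 uM prostaglandin E2; NADH fluorescence (360/450 nm) read 5 times over 30-s intervals, last minus first.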
IMPase inh = IMPase inhibition in cells. P97697. 120,000 tested, under 10 active. CHO-M1 cells, IP1 accumulation, HTRF TR-FRET ratio. inhibition (IP1 accumulation), % at 46.1 µM; active = well fitted curve in the direction sought with a large enough effect in the signal ratio, not every such curve was filed as active; inconclusive = small, poorly fitted or top-dose-only effect, or a change in a side signal; inactive = no such curve, though single readings can be large or run the other way; the % refers to the signal ratio;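 also: cells stimulated with carbachol in lithium chloride buffer; plate controls were DMSO basal wells for no effect and reference inhibitor wells for full effect; higher means more IMPase inhibition seen as more IP1 and lower FRET ratio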
Target sequence (P97697 whole entry, looked up): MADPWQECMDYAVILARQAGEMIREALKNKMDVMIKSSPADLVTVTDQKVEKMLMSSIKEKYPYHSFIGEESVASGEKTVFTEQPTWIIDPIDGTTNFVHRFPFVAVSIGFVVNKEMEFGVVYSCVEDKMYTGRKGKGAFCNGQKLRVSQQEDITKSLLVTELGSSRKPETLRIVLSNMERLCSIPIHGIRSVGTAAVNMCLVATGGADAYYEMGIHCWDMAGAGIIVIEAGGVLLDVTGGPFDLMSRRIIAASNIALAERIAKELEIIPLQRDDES
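Elevated IP1 in lysates lowers TR-FRET signal (665/620 ratio and 620 channel reported). Cells were CHO-M1, given carbachol (50 uM as added) plus 50mM LiCl, pH 7.4, 30 min, 37C; compounds titrated up to 46 uM; AC50 by Hill equation.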
NPSR antag = neuropeptide S receptor (human) antagonism, cAMP. Q6W5P4. CHO-NPSR cells, cAMP TR-FRET, antagonist mode. Potency, µM (series often up to 38.3 µM), for the others: top-dose activity change, negative = inhibition, hits mostly inhibitors. 1% of 220,000 active. AID 1461; also: potency is read from the fitted curve at half-maximal effect; nearly all actives have a fitted effect of over 50% in size
* = called active by the depositor; u = inconclusive; x = not tested or not shown; [ ] = dose if it differs, or a comment. In the library only some 8.9% were active in any assay of this set; here they are far more common. Unless noted, calls follow the shape of the dose curve; as a rule, active = well fitted curve in the direction sought with a large enough effect; inconclusive = small, poorly fitted or top-dose-only effect, or another doubt; inactive = no such curve, though single readings can be large; an effect the other way counts as inactive or inconclusive. Unless noted, % is scaled to controls: 0 for no effect and ±100 for the full control effect.

SMILES | ALDH1A1 block | IMPase Li cell | ALOX12 inhib | HPGD inh | IMPase inh | NPSR antag
FC(F)(F)c1cnc(NNC(=S)Nc2ccccc2Cl)c(Cl)c1 | 1.5µM* | x | -7% | x | 4 | -12%[46.1 µM]
CCOC(=O)c1[nH]nc2c1C(=O)N(CC)C2=O | 10% | 3%[38.3 µM] | -5% | -5% | -9 | -2%[46.1 µM]
COc1ccc(-n2nc3ccc(NC(=O)c4cc5ccccc5o4)cc3n2)cc1Cl | x | x | x | x | 4 | x
COc1ncc2nc(-c3ccc(F)cc3)c(=O)n(Cc3ccc(F)cc3)c2n1 | u | 8% | x | x | x | x
Nc1ccc(N2CCN(c3ccc(Cl)c(Cl)c3)CC2)cc1 | -15% | 3% | u | -3% | x | -5%
COc1ccc2cc(CN(CC3CCCO3)C(=S)Nc3ccccc3)c(=O)[nH]c2c1 (configuration not stated) | 7.1µM* | 3% | x | x | x | 37%
Cn1c(-c2ccc(F)cc2)cnc1NCc1ccc(C#N)cc1 | 5µM* | 0%[38.3 µM] | -13% | -14% | 1 | 0%[7.67 µM]
COc1ccccc1CNC(=O)C(=O)NCC1CCCO1 (configuration not stated) | -3% | 2% | 2% | -9% | -5 | -4%[46.1 µM]
CNC(=O)c1cc(Cl)c(OC)c(OC)c1 | 22µM* | -2% | -6% | u | -12 | 15%
COc1ccc(CNC(=O)C/C(C)=N/NC(=O)COc2ccc(C)cc2Br)cc1 | 10µM* | 11% | x | x | x | 19%
CN(C)CCNC(=S)Nc1ccc(Cl)cc1Cl | 0% | -3% | -3% | -1% | x | 12%
O=[N+]([O-])c1ccc(-c2nc(C(Cl)Cl)c3ccccc3n2)cc1 | x | x | x | x | x | 2µM*
O=C1c2ccccc2NC2(CCCC2)N1O | 1% | 28%[38.3 µM] | -6% | 20µM* | 4 | 3%[46.1 µM]
CCOC(=O)c1ccc(N2C(=O)CC(N(Cc3ccc4c(c3)OCO4)C(=O)Nc3ccccc3)C2=O)cc1 (configuration not stated) | 13µM* | 30%[38.3 µM] | -3% | -9% | 8 | u
CCc1ccc2c(c1)C(=O)C(=O)N2CC(=O)Nc1ccc(NC(=O)c2ccccn2)cc1 | 0.22µM* | 1% | x | x | x | 7%
COc1ccccc1NC(=O)CN1CCN(CC(=O)Nc2ccc(OCc3ccccc3)cc2)CC1 | u | 19%[38.3 µM] | 1% | -7% | 8 | -9%[46.1 µM]
COc1cccc(N2C(=O)CC(N3CCc4ccccc43)C2=O)c1 (configuration not stated) | 1% | -2% | -3% | -10% | 6 | 0%[46.1 µM]
COCCNC(=O)C1CC(=O)N(C2CCCCC2)C1 (configuration not stated) | -2% | 5%[38.3 µM] | -5% | -3% | 0 | 4%[46.1 µM]
O=C(NNC(=O)c1c(F)cccc1F)c1ccccc1-n1cccc1 | 7% | -13% | x | x | x | 10%
CCOC(=O)C1(CC2CCCCO2)CCN(S(=O)(=O)c2ccc(C)s2)CC1 (configuration not stated) | 20µM* | 14% | x | x | x | 29%
COc1ccc(OC)c(-n2cnc3cc(C(=O)O)ccc32)c1 | 5% | 14%[38.3 µM] | -1% | 16µM* | 0 | u
CCCC(=O)NC(=S)Nc1sc2c(c1C(N)=O)CCC2 | 8.9µM* | 6% | -1% | 25µM* | x | 2%
COc1cccc(NC(=O)c2ccc(-c3ccccc3[N+](=O)[O-])o2)c1 | u | 32% | x | x | x | -16%
CCCC(=O)NNC(=O)c1ccoc1C | 10% | -5% | 1% | -6% | x | -1%
CC(=O)c1c(COC(=O)c2cccc(C)c2)nc2ccccc2[n+]1[O-] | x | x | x | x | x | -18%
SMILES | ALDH1A1 block | IMPase Li cell | ALOX12 inhib | HPGD inh | IMPase inh | NPSR antag
N#C/C=C1/NC(=O)c2ccccc2S1 | 3% | 0%[38.3 µM] | -2% | 2.2µM* | 1 | -18%[46.1 µM]
Cc1ccc(C(=O)c2coc3ccc(O)c(Cl)c23)cc1 | 13% | 20%[38.3 µM] | -12% | -29% | 10 | -18%[46.1 µM]
CC1=C(C#N)C(C)C2=C(CC(C)(C)CC2=O)N1 (configuration not stated) | u | -25%[38.3 µM] | 2% | u | -10 | -5%[46.1 µM]
O=C1C2CCCCC2C(=O)N1c1ccc(NC2CCN(Cc3ccccc3)CC2)c([N+](=O)[O-])c1 (configuration not stated) | u | 34% | x | x | x | -24%
O=C(O)CSc1cccc[n+]1[O-] | 1% | -12%[38.3 µM] | -5% | 4% | 16 | -2%[46.1 µM]
Cc1ccc(Cl)cc1NC(=O)CSc1nnc(C)n1-c1ccccc1 | 6% | -6% | -13% | -15% | u | -10%[46.1 µM]
Fc1cccc(Cc2noc(CN3CCCN(C4Cc5ccccc5C4)CC3)n2)c1 | 3.5µM* | 21% | x | x | x | 23%
O=C(c1ccncc1)N1CCC2(CC1)CN(c1cccc(-c3ccccc3)c1)C2 | u | -1% | -1% | u | x | x
Cc1ccc(/C=N/NC(=O)CCSc2ccccc2)cc1 | -5% | 9% | -11% | -19% | x | 2%
Cc1[nH]c2ccccc2c1C(=O)CSc1ccccc1 | -8% | 2% | 0% | -10% | 2 | -4%
O=C(/C=C/c1c(Cl)nc2ccccn12)N1CCN(c2ccccc2F)CC1 | 3% | 14% | x | x | x | -2%
FC(F)(F)c1cc(-c2ccco2)nc(N2CCN(c3ccccc3)CC2)n1 | -4% | 42%[38.3 µM] | 0% | -17% | -4 | -6%[46.1 µM]
COc1ccc(S(=O)(=O)Nc2nnc(C)s2)cc1 | u | -29%[38.3 µM] | -5% | 32µM* | 9 | -1%[46.1 µM]
Cc1csc(C(C)N(C)C(=O)CCc2nnc(CCc3ccccc3)o2)n1 (configuration not stated) | -1% | -1% | x | x | x | -9%
C/C(CC(=O)Nc1cc(C)ccn1)=N\NC(=O)c1ccccc1C | u | 9% | x | x | x | -9%
Cc1cc2ccccc2n1CCNC(=O)c1ccc(Br)o1 | 5.6µM* | -8% | x | x | x | 28%
O=C(CCNc1cccc(C(F)(F)F)c1)c1ccco1 | 2.5µM* | 54%[38.3 µM] | 5% | -9% | 1 | 2%[46.1 µM]
COC(=O)[C@@H](NC(=O)NCc1ccco1)C(C)C | 10µM* | 31%[38.3 µM] | -6% | -9% | 0 | -14%[46.1 µM]
O=C(NC(=S)Nc1ccc(S(=O)(=O)N2CCCC2)cc1)c1cccs1 | 13% | -3% | u | u | x | 10%
Cc1cccc(CN2CCN(c3nc4nonc4nc3NC3CC3)CC2)c1 | 16µM* | -3% | x | x | x | 26%
Cc1ccsc1/C=N/N1CCN(c2ccccc2)CC1 | -6% | 9%[38.3 µM] | -14% | -12% | 6 | -10%[46.1 µM]
Cc1cccc(C(=O)O/N=C2/CC3CCC2(C)C3(C)C)c1 (configuration not stated) | -5% | 18% | -8% | -16% | 9 | u
COc1cccc(C2c3[nH]c4ccccc4c3CCN2Cc2cccn2-c2ncccn2)c1 (configuration not stated) | -1% | 6% | x | x | x | 29%
O=C(c1ccco1)N(CCC(c1ccccc1)c1ccco1)Cc1ccco1 (configuration not stated) | 3.5µM* | -16%[38.3 µM] | -15% | 20µM* | 6 | -20%[46.1 µM]
Cc1ccccc1-n1nnnc1SCC(=O)Nc1ccc(S(=O)(=O)N2CCCC2)cc1 | 4µM* | 6% | 0% | -4% | 1 | -20%[46.1 µM]
O=C(NCCN1CCOCC1)Nc1ccc(Cl)cc1Cl | 13% | 18%[38.3 µM] | 0% | 1% | -2 | 5%[46.1 µM]
